Assay [1] has as its target Mitogen-activated protein kinase 3 (Homo sapiens) (UniProt P27361). Particulars: at 1 µM.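 Note: values are mean percent inhibition of MAPK3.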
Assay [2] deals with SRSF protein kinase 3 (Homo sapiens) (UniProt Q9UPE1). Particulars: at 0.1 µM.
Assay [3] shares this target. Particulars: at 1 µM.
Assay [4] has as its target Mitogen-activated protein kinase 14 (Homo sapiens) (UniProt Q16539). Particulars: at 0.1 µM.
Assay [5] shares this target. The following applies: at 1 µM.
Assay [6] deals with Mitogen-activated protein kinase 11 (Homo sapiens) (UniProt Q15759). The following applies: at 0.1 µM.
Chain of Mitogen-activated protein kinase 11 (Homo sapiens) (Q15759 whole entry): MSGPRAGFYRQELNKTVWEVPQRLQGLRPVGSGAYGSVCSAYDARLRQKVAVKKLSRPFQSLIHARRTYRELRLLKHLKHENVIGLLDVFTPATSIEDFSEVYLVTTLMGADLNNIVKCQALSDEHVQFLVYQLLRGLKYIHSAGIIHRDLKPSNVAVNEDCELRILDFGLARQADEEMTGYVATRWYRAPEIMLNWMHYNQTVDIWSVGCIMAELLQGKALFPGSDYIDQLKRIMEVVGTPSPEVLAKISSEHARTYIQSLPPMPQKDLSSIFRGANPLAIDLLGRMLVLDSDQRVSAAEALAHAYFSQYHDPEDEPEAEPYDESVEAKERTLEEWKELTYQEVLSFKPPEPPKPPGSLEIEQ
Assay [7] has the same target. The following applies: at 1 µM.
In assay [8] the target is T1, Mitogen-activated protein kinase 13 (Homo sapiens) (UniProt O15264).
T1 sequence (whole entry): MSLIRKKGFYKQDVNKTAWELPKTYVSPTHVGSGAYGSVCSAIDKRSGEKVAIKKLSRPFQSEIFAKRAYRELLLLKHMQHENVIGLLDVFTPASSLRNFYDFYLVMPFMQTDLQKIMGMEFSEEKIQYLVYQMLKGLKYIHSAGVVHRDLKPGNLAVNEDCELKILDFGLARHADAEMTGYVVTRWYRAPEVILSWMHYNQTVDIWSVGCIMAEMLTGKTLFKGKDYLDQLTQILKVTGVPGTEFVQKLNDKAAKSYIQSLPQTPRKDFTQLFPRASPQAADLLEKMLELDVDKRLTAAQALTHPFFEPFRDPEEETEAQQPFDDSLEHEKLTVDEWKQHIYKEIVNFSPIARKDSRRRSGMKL
Particulars: at 0.1 µM.

Assay [9] addresses T1, Mitogen-activated protein kinase 13 (Homo sapiens). Particulars: at 1 µM.
The target of assay [10] is T2, Mitogen-activated protein kinase 12 (Homo sapiens) (UniProt P53778).
T2 sequence (whole entry): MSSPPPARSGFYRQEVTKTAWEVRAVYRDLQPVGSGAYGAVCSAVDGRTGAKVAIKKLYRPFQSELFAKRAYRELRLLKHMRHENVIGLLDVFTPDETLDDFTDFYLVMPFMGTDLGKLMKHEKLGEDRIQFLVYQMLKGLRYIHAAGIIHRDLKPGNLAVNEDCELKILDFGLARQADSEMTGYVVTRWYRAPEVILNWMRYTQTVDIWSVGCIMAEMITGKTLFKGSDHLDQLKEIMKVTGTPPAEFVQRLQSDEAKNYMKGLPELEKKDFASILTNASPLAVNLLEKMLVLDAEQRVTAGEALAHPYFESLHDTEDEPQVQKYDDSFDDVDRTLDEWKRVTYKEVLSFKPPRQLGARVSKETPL
Particulars: at 0.1 µM.

For assay [11], the target named is T2, Mitogen-activated protein kinase 12 (Homo sapiens). Particulars: at 1 µM.
Assay [12] deals with SRSF protein kinase 1 (Homo sapiens) (UniProt Q96SB4). The following applies: at 0.1 µM.
Chain of SRSF protein kinase 1 (Homo sapiens) (Q96SB4 whole entry): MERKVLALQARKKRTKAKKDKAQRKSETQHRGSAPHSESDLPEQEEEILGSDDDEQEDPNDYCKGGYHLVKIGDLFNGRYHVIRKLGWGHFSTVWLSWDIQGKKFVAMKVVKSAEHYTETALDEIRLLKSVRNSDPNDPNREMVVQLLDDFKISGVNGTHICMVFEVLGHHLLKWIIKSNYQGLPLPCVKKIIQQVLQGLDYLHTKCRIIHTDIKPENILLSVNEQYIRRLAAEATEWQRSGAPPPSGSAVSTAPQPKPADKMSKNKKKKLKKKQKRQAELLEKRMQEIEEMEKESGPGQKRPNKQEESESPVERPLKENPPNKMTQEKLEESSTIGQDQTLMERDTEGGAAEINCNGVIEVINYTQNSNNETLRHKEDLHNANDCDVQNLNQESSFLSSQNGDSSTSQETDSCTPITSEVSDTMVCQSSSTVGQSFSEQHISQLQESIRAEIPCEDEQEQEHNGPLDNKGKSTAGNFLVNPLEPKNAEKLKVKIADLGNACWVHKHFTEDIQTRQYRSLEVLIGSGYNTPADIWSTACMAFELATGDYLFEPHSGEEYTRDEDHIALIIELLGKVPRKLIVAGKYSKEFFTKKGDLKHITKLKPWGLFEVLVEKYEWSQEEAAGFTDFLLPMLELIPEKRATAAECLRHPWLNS
The target is the same in assay [13]. Particulars: at 1 µM.
The target of assay [14] is Phosphatidylinositol 4,5-bisphosphate 3-kinase catalytic subunit alpha isoform (Homo sapiens) (UniProt P42336). Particulars: at 0.1 µM.
Chain of Phosphatidylinositol 4,5-bisphosphate 3-kinase catalytic subunit alpha isoform (Homo sapiens) (P42336 whole entry, canonical isoform): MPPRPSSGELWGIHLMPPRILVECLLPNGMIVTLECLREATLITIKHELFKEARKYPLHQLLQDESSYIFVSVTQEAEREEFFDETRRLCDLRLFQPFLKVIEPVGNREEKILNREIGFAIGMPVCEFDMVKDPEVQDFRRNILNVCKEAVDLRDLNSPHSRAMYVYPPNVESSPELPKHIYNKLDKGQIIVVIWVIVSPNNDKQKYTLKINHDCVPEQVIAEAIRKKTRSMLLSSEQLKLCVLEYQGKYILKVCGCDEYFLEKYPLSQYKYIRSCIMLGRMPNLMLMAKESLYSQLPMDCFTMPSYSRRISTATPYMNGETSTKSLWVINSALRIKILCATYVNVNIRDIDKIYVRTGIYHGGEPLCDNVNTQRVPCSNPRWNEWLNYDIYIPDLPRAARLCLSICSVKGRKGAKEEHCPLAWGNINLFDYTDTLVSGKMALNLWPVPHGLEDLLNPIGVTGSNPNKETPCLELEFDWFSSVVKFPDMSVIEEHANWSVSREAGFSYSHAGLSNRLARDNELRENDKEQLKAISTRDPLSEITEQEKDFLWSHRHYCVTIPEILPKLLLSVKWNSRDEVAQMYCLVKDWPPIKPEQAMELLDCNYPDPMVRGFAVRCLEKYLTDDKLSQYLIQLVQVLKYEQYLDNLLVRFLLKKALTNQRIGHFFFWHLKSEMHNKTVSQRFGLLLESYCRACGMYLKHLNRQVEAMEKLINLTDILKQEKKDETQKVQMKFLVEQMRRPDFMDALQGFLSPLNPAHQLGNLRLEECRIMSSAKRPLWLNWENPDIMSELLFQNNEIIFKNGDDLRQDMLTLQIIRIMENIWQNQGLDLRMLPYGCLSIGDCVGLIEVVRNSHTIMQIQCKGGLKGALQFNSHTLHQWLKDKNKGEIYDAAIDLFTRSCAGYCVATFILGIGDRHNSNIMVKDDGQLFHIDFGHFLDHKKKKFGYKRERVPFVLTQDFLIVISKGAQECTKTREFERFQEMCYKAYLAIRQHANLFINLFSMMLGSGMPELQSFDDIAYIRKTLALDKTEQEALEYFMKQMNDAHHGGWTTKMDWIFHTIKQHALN
Assay [15] has the same target. The following applies: at 1 µM.
In assay [16] the target is T3, Phosphatidylinositol 4,5-bisphosphate 3-kinase catalytic subunit delta isoform (Homo sapiens) (UniProt O00329).
T3 sequence (whole entry): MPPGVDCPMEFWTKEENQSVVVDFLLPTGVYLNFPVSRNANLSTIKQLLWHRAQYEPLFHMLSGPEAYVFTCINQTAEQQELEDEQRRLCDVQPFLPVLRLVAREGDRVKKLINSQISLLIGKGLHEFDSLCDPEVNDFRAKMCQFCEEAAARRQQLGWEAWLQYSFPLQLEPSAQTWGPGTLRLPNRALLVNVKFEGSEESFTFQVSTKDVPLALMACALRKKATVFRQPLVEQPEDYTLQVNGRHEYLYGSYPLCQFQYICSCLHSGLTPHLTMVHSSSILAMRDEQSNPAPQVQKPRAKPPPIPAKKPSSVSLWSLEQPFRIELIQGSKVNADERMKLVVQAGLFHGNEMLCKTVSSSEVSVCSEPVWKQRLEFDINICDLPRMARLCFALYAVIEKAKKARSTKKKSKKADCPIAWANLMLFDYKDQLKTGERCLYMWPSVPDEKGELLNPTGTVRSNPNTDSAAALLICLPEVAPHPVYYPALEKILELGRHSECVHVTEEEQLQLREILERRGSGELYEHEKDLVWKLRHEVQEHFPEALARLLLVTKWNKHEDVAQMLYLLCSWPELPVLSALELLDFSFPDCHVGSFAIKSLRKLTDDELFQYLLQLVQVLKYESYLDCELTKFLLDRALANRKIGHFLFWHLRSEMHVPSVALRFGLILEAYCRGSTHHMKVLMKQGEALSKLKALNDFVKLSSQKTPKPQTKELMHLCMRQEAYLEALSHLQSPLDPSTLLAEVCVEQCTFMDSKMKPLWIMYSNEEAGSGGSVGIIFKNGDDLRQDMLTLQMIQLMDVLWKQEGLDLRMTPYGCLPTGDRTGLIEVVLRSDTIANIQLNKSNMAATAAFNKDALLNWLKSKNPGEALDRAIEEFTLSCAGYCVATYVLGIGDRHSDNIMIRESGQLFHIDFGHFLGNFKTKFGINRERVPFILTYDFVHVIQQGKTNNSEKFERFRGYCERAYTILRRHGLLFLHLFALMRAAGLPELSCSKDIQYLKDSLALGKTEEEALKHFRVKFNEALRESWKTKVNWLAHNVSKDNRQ
The following applies: at 0.1 µM.

The target of assay [17] is T3, Phosphatidylinositol 4,5-bisphosphate 3-kinase catalytic subunit delta isoform (Homo sapiens). Particulars: at 1 µM.
For assay [18], the target named is Phosphatidylinositol 4-kinase beta (Homo sapiens) (UniProt Q9UBF8). Particulars: at 0.1 µM.
Chain of Phosphatidylinositol 4-kinase beta (Homo sapiens) (Q9UBF8 2-816 limits assumed): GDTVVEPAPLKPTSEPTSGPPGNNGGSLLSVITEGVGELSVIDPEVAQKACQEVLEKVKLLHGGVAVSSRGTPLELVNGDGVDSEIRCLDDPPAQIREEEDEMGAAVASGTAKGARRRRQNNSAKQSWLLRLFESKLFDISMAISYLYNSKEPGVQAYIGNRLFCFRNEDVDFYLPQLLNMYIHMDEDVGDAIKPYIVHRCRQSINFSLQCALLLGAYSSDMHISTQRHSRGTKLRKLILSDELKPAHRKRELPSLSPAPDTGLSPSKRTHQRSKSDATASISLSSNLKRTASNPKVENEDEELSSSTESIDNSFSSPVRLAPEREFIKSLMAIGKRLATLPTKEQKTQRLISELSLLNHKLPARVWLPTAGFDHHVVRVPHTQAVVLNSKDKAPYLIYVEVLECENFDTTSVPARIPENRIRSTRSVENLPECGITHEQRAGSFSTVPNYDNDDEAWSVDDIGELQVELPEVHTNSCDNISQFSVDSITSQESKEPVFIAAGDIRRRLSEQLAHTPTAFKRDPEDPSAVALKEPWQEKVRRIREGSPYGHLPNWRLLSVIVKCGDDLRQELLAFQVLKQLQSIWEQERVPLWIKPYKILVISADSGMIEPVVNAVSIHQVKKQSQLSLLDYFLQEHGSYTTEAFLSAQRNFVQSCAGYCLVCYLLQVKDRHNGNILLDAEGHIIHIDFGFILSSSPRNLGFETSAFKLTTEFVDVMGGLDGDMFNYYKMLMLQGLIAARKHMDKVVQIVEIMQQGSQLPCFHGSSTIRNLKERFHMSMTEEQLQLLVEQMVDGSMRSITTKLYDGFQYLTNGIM
Assay [19] has the same target. Particulars: at 1 µM.
For assay [20], the target named is Sphingosine kinase 1 (Homo sapiens) (UniProt Q9NYA1). Particulars: at 0.1 µM.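 Note: mean percent inhibition of SPHK1 activity, measured within the GSK PKIS screening panel.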
Chain of Sphingosine kinase 1 (Homo sapiens) (Q9NYA1 whole entry): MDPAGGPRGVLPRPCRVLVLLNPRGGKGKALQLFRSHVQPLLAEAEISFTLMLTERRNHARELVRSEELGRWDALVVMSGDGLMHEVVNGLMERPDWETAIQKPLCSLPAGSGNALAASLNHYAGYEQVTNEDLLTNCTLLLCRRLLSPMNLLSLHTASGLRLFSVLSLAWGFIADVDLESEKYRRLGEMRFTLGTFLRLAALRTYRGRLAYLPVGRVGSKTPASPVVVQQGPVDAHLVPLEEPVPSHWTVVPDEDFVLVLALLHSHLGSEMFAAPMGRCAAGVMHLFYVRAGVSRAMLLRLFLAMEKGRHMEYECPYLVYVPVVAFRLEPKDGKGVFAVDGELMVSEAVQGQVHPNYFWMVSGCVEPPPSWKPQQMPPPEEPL

Chain of Mitogen-activated protein kinase 14 (Homo sapiens) (Q16539 whole entry): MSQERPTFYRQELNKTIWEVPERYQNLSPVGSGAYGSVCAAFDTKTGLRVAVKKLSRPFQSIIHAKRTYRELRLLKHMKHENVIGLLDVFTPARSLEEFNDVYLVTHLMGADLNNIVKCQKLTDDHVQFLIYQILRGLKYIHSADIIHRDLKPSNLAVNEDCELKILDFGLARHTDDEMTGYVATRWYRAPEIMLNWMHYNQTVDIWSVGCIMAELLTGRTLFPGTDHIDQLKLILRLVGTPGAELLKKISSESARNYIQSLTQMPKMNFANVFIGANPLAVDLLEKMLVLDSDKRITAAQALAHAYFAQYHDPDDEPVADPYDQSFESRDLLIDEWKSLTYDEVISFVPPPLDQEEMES
Chain of Mitogen-activated protein kinase 3 (Homo sapiens) (P27361 whole entry): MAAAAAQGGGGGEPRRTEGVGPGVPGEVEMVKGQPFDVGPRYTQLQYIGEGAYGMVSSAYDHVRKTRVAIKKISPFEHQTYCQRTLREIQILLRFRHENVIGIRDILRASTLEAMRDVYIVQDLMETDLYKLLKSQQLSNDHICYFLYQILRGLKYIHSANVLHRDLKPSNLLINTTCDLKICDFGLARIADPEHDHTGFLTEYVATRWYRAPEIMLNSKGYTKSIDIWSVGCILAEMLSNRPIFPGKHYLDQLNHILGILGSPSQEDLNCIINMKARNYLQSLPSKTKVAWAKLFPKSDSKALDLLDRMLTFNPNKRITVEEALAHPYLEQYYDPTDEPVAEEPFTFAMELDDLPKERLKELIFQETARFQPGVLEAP
Chain of SRSF protein kinase 3 (Homo sapiens) (Q9UPE1 whole entry): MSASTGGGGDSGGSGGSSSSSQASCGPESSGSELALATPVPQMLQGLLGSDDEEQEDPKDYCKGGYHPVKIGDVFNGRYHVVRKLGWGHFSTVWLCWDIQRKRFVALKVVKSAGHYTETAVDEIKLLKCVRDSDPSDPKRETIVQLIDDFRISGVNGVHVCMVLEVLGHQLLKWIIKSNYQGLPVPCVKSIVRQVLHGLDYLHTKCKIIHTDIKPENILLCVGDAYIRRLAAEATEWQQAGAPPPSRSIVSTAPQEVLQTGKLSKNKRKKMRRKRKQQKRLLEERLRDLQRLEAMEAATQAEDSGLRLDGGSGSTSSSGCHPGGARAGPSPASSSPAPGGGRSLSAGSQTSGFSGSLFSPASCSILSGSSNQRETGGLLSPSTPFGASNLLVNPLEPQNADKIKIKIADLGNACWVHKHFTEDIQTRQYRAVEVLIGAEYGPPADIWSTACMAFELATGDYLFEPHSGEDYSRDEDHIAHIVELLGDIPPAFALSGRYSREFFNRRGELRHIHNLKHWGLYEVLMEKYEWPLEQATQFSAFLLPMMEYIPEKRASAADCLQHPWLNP

Regarding `Fc1ccc(-c2cc(-c3c[nH]nc3-c3ccccn3)ccn2)cc1`, the inhibition (commonly the relative decrease from the control value, in per cent) in assay [1] was 4.81%; in assay [2], -1.32%; in [3], 1.09%; in assay [4] it was 5.14%; in assay [5], 37%; in [6] it was 5.12%. Also, the inhibition in [7] was 12.5%; in [8], -1%; in assay [9] it was 3.97%; in assay [10], 2.24%; in assay [11], 3.28%; in assay [12], -0.82%. For the same compound, the inhibition in assay [13] is 1.31%; in assay [14], 4.44%; in assay [15], 3.51%; in assay [16], 2.06%; in assay [17], 3.22%; in assay [18], -6.09%. Moreover, the inhibition is -0.81% in assay [19] and 1.6% in [20].

Consider `CS(=O)(=O)CCNCc1coc(-c2ccc3ncnc(Nc4ccc(OCc5ccccc5)cc4)c3c2)c1`, for which the inhibition in [1] was 4.16%; in assay [2] it was 0.59%; in [3], -0.06%; in assay [4] it was 3.52%; in assay [5] it was 5.25%; in [6], 1.13%. The inhibition is 5.1% in assay [7]; 1.6% in [8]; 1.56% in assay [9]; 1.93% in [10]; 3.41% in [11]; -2.53% in [12]. The inhibition in [13] is -3.45%; in assay [14] it was 2.17%; in [15], 3.25%; in assay [16], 0.39%; in assay [17] it was 0.49%; in assay [18], -2.05%. In addition, the figures for the inhibition in assay [19] and in assay [20] were -3.75% and 4.73%, respectively.

As for `N#Cc1c(NC(=O)CN2CCOCC2)sc2c1CCCC2`, the inhibition in assay [1] was 6.78%; in [2], -1.65%; in assay [3] it was 2.65%; in assay [4], 5.67%; in assay [5], 9.2%; in assay [6] it was 1.86%. The inhibition in assay [7] is 7.38%; in assay [8], 6%; in assay [9], 5.61%; in assay [10], 3.4%; in assay [11] it was 3.63%; in assay [12], -1.48%. Besides, the inhibition is 3.81% in [13]; 3.43% in assay [14]; 3.19% in assay [15]; 0.47% in assay [16]; 0.45% in [17]; 0.92% in assay [18]. The inhibition in assay [19] was -0.98%; in assay [20], 0.08%.

As to `NS(=O)(=O)c1ccc(Nc2ncc(-c3ccccc3)o2)cc1`, the inhibition in [1] was 3.8%; in assay [2], -0.01%; in assay [3] it was 1.63%; in assay [4], 3.61%; in assay [5], 9.04%; in assay [6] it was 6.06%. The inhibition is 7.67% in assay [7]; 3.81% in assay [8]; 5.86% in [9]; 0.56% in [10]; 1.81% in assay [11]; -0.91% in assay [12]. Further, the inhibition in [13] is 0.75%; in [14], 3.75%; in [15], 2.69%; in assay [16], 0.62%; in assay [17], 3.33%; in [18] it was -3.61%. Besides, the values for the inhibition in assay [19] and in assay [20] were 4.39% and 0.6%, respectively.

Consider `COc1ccc2c(-c3ccnc(Nc4cccc(OC(F)(F)F)c4)n3)cnn2n1`, for which the inhibition in [1] is 3.9%; in assay [2], -1.04%; in assay [3], 2.71%; in assay [4], 2.92%; in assay [5] it was 8.4%; in assay [6] it was 0.17%. For the same compound, the inhibition in assay [7] was 5.04%; in assay [8], -1.73%; in [9] it was 7.58%; in [10] it was 1.78%; in assay [11] it was 2.47%; in assay [12] it was -0.39%. The inhibition was found to be 3.84% in [13]; 2.57% in [14]; 6.99% in assay [15]; 0.71% in assay [16]; 5.67% in assay [17]; 0.16% in assay [18]. Further, the inhibition is 2.84% in [19] and 0% in [20].

For the compound `c1ccc(-c2nc3n(c2-c2ccc4c(c2)OCO4)CCC3)nc1`, the inhibition in assay [1] is 2.21%; in assay [2], -1.69%; in assay [3], -1.14%; in assay [4], 4.21%; in [5], 13.4%; in assay [6], 0.27%. Moreover, the inhibition in assay [7] is 2.77%; in assay [8], 1.49%; in [9], 2.52%; in [10] it was 1.78%; in assay [11], 1.88%; in assay [12] it was -0.51%. The inhibition in assay [13] was -1.84%; in [14] it was 5.05%; in assay [15] it was 7.23%; in assay [16], 6.67%; in [17] it was 8.16%; in assay [18] it was -3.19%. Further, the inhibition in assay [19] is -2.19%; in assay [20] it was -1.79%.

The values are drawn from ChEMBL document CHEMBL1961873, “Compounds: GSK PKIS; Assays: Nanosyn kinase panel” (2012).
